Bioassay records: PubChem, Broad Institute
Only a sample is shown.
aSyn UTR act: Activators via SNCA 5'UTR binding, MLPCN; activity score, % (tested at 7.5 µM), hits read low; AID 1814; 300,000 compounds, 7.1% hits; alpha-synuclein 5'UTR reporter, activators screen; in the data active means activity score below about -60%
* = called active by the depositor.

SMILES | aSyn UTR act
CCOc1ccc(N(CC(=O)Nc2ccccc2OCC)S(=O)(=O)c2c(C)noc2C)cc1 | 95
Cc1nc(NC(=O)/C=C/c2ccccc2)sc1C(=O)N(C)C | -166*
CCCCC(=O)NC(c1cccs1)c1cc(Cl)c2cccnc2c1O (stereo unspecified) | 80
S=C(Nc1ccccc1)Nc1ccc(Cl)cc1Cl | -91*
Cc1scc(C(=O)N/N=C/c2ccsc2)c1C | -162*
Cc1ccc(C(=O)N/N=C2\CCc3ccccc32)c(C)c1 | -139*
COc1cc(/C=N/NC(=O)c2ccncc2)ccc1OCC(=O)Nc1ccc(C)c(C)c1 | -76*
CC(=O)Nc1cccc(Oc2nc(-c3ccccn3)nc3ccccc23)c1 | -129*
CC(=O)NCc1ccc(-c2csc(-c3cccs3)n2)cc1 | -126*
Fc1cccc(Cl)c1/C=N/Nc1ccccn1 | -235*
COC(=O)c1ccc2c(=O)n3c(nc2c1)SCC(c1ccccc1)=N3 | -112*
CCOC(=O)N1CCN(C(=O)CCCOc2ccccc2)CC1 | -115*
COCCc1nc2ccc(C(=O)N(C)Cc3cccc(-n4cccn4)c3)cc2o1 | -75*
CC(C)(C)c1ccc(C(=O)c2cn[nH]c2-c2ccccc2O)cc1 | -134*
Cc1cc(C(=O)CN2C(=O)NC(CC(C)C)C2=O)c(C)n1-c1ccccc1F (stereo unspecified) | -148*
CCC(C)(C)NC(=O)C(c1ccncc1)N(C(=O)c1sc(C)nc1C)c1ccc(C)cc1 (stereo unspecified) | -62*
CS(=O)(=O)N1CCN(c2ccccc2NC(=O)c2ccc([N+](=O)[O-])o2)CC1 | -123*
Cc1cc(Cl)ccc1NC(=O)c1ccc2c(c1)OCO2 | -231*
Cc1c(O)ccc(/C(Cc2ccc3ccccc3n2)=N\O)c1O | -76*
O=C(/C=C/c1ccccc1)c1ccccn1 | -135*
Cc1ccc(OCCCSc2ncccn2)cc1C | -104*
COc1ccc(OC)c(NC(=O)c2nc(S(=O)(=O)Cc3ccccc3)ncc2Cl)c1 | 99
CCOc1ccc(C(=O)c2cccs2)cc1 | -182*
CC(=O)c1ccc2c(c1)Cc1cc(C(C)=O)ccc1-2 | -125*
CCOC(=O)c1ccc2nc(NC(=O)C(C)C)sc2c1 | -113*
SMILES | aSyn UTR act
COc1ccc(C(=O)/C=C/C(=O)N(CC(=O)NC2CCCCC2)Cc2ccc(F)cc2)c(O)c1 | 72
O=C(NCCCc1ccccc1)c1ccc([N+](=O)[O-])cc1Cl | -83*
O=C(CSc1nc2ccccc2o1)c1ccccc1 | -95*
O=C(/C=C/c1ccc(-c2ccccc2[N+](=O)[O-])o1)c1ccccc1 | -120*
CC(=O)Nc1nc2c(C)cc(NC(=O)C3CCCCC3)cc2s1 | -96*
O=C(COc1ncnc2ccccc12)c1ccc2c(c1)OCCO2 | -88*
CCOc1ccc(C2C(C(=O)c3ccc(C)o3)=C(O)C(=O)N2c2nc(C)c(C(=O)OC)s2)cc1 (stereo unspecified) | -92*
COc1ccccc1C(=O)NC1CCCCCCC1 | -71*
S=C(Nc1ccc(OCc2ccccc2)cc1)Nc1cccc(Cl)c1Cl | -102*
COc1cc(OC)cc(C(=O)Nc2ccc(Nc3ccccc3)cc2)c1 | -165*
COc1cccc(CCNC(=O)c2ccc(C#N)cc2)c1 | -63*
Cc1ccc(/C=N/NC(=O)c2ccc3c(c2)OCCO3)s1 | -118*
CCOc1ccc(NCc2nnc(SCC(=O)Nc3cc(C)on3)n2-c2ccccc2OC)cc1 | -101*
Cc1cc(C)nc(SCc2ccc(C(=O)N/N=C/c3cccc(O)c3O)cc2)n1 | 70
CCNC(=S)N/N=C/c1cn(Cc2ccccc2F)c2ccccc12 | 52
O=C(Nc1ccn(Cc2ccc(Cl)cc2)n1)c1ccc2c(c1)OCO2 | -70*
C=CCOc1c(Cl)cc(C(=S)N2CCCC2)cc1OCC | -95*
c1ccc2oc(SCc3cn4ccsc4n3)nc2c1 | -122*
CC(NC(=O)c1cc(COc2c(F)cccc2F)on1)c1cnn(-c2ccccc2)c1 (stereo unspecified) | -91*
Nc1nc(CSC(=S)N2CCOCC2)nc(Nc2ccccc2)n1 | -131*
COc1cc2ccccc2cc1C(=O)NCC(c1cccs1)N(C)C (stereo unspecified) | -106*
CN1CCN(c2ccc(-c3cccc(NC(=O)COc4ccccc4)c3)nn2)CC1 | -70*
O=C(Cc1nc2ccccc2[nH]c1=O)c1ccccc1 | -172*
CCCN(C(=O)c1cccs1)c1nnc(-c2ccncc2)s1 | -100*
CC(C)(C)C(=O)NC(=S)Nc1sc2c(c1C#N)CCCCC2 | -106*
SMILES | aSyn UTR act
Cc1c(NC(=O)Nc2ccc3c(c2)OCO3)cccc1[N+](=O)[O-] | -96*
CCOC(=O)c1cnc(SCC(=O)c2ccccc2)nc1N | -141*
Cc1ccc(C2=Nc3ccccc3SC(c3cccc([N+](=O)[O-])c3)C2)cc1 (stereo unspecified) | -113*
CC(/C=N/NC(=O)c1ccccc1F)=C\c1ccccc1 | -138*
Cc1cc(C(=O)CSc2nnc(-c3cccnc3)n2-c2ccccc2)c(C)n1CC1CCCO1 (stereo unspecified) | -78*
CC(=O)c1ccc(Nc2ccc([N+](=O)[O-])c3nonc23)cc1 | -104*
COC(=O)c1cc(Br)ccc1-c1ccc(/C=N/n2nnnc2N)o1 | 55
CC(=O)c1c(C)[nH]c(C(=O)OCc2ccc(Br)cc2)c1C | -74*
C=CCc1cccc2cc(C(=O)Nc3ccc(F)cc3)c(=O)oc12 | -128*
Cc1cccc(NC(=O)C2COc3ccccc3O2)c1 (stereo unspecified) | -115*
Cc1ccc(NC(=O)O/N=C/c2ccc(N(C)C)cc2)cc1 | -71*
COc1ccc(CNC(=O)c2noc3c2CCCC3)cc1 | -103*
Cc1csc(NC(=O)CCCc2cccs2)n1 | -77*
O=C(Nc1cccc(-c2csc(Nc3ccc(Cl)cc3)n2)c1)c1cccc(C(F)(F)F)c1 | -71*
CC(=O)Nc1cccc(C(=O)N/N=C/c2ccccc2F)c1 | -109*
C=CCS/C(=N\n1cnc2ccccc2c1=O)N1CCCCC1 | -86*
Cc1cccc(N=Nc2c(C)nn(-c3ccccc3)c2N)c1C | -124*
Cc1ccc(C(=O)O/N=C(\N)c2ccccn2)c(Cl)c1 | 108
Cc1ccc(NC2Nc3cc(C)nn3S2)c(C)c1 (stereo unspecified) | -138*
COc1ccc(C2C(C#N)=C(N)Nc3nc4ccccc4n32)cc1 (stereo unspecified) | -179*
CC(C)(O)c1cc(=O)sc2nc3ccccc3n12 | -103*
O=c1sc(Nc2ccccc2)nc2ccsc12 | -111*
O=C1/C(=C/c2cccs2)CCC/C1=C\c1cccs1 | -125*
Cc1cccc(N/N=C2/COC(C)(C)CC2=O)c1 | -101*
COc1ccc2c(c1)CC/C(=C/c1ccco1)C2=O | -160*
SMILES | aSyn UTR act
COc1ccc2nc(SCC(=O)Nc3cc(C)on3)c(C#N)cc2c1 | -103*
Cc1cccc(/C=C(\c2nc3ccccc3[nH]2)S(=O)(=O)c2ccccc2)c1 | -118*
O=C(Nc1nccs1)c1ccc([N+](=O)[O-])cc1 | -75*
CCOC(=O)c1cnc(Nc2nc3ccccc3o2)nc1CSc1ncccn1 | -100*
CC(C)Cc1ccc(/C=C/C(=O)NC2CC2)cc1 | -108*
COc1ccc(-c2cccc(C(=O)Nc3cccc(C(=O)O)c3)c2)cc1 | -149*
CCCCCOc1ccc(CSc2ncn[nH]2)cc1 | -87*
CN(C)c1ccc(/C=N/Nc2nc3ccccc3o2)cc1 | 67
COc1ccc(-c2noc(CSc3nnc(CCc4ccccc4)n3-c3ccccc3)n2)cc1OC | 52
COc1ccc(C2CC(c3cccs3)=NN2S(C)(=O)=O)cc1 (stereo unspecified) | -85*
Cc1ccc(NC(=S)c2ccccc2)cc1 | -152*
Cc1ccc(-c2noc(C3CCN(S(C)(=O)=O)CC3)n2)o1 | -67*
